{
  "source": "the supplement of paper PMC8975748",
  "note": "Structures can show the parent of a compound that is named as a salt.",
  "data": [
    {"system": "Saccharomyces cerevisiae BY4741 SeMeCo community", "assay": "z-score of subpopulation abundance vs DMSO median, subpopulation auxotrophic for HL; higher = larger share of this subpopulation than in DMSO controls", "conditions": "10 µM; 24 h; SM minimal medium; subpopulation (auxotrophy): HL", "experimental": "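Fluorescent four-plasmid SeMeCo (self-establishing metabolically cooperating S. cerevisiae BY4741 community; plasmids pH-mRuby2, pL-mWasabi, pU-eCFP, pM-TagRFP657) was grown 24 h in minimal SM medium with each Selleck FDA-approved drug at 10 µM in 384-well plates. Cells were fixed and imaged by high-content confocal microscopy. For each auxotrophic subpopulation (and the prototroph), a z-score gives the deviation from the DMSO vehicle-control population median.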", "values": [
      {"compound": "N[C@@H]1C[C@H]1c1ccccc1", "note": "[Tranylcypromine (2-PCPA) HCl]", "z-score of subpopulation abundance": -0.72},
      {"compound": "CCCCCCCCCCCCCCCC[n+]1ccccc1", "note": "[Cetylpyridinium Chloride]", "z-score of subpopulation abundance": 13.5},
      {"compound": "Oc1cc(Cl)ccc1Oc1ccc(Cl)cc1Cl", "note": "[Triclosan]", "z-score of subpopulation abundance": -0.78},
      {"compound": "CC(=O)O[C@H]1C[C@@H]2CC[C@@H]3[C@H](CC[C@@]4(C)[C@H]3C[C@H]([N+]3(C)CCCCC3)[C@@H]4OC(C)=O)[C@@]2(C)C[C@@H]1[N+]1(C)CCCCC1", "note": "[Pancuronium dibromide]", "z-score of subpopulation abundance": 0.38},
      {"compound": "Cn1cc(C2=C(c3cn(C4CCN(Cc5ccccn5)CC4)c4ccccc34)C(=O)NC2=O)c2ccccc21", "z-score of subpopulation abundance": -1.11},
      {"compound": "O=C(O[C@H]1C[C@H]2CC[C@@H](C1)[N+]21CCCC1)C(O)(c1ccccc1)c1ccccc1", "note": "[Trospium chloride]", "z-score of subpopulation abundance": -0.4},
      {"compound": "C=CC[C@]1(O)CC[C@H]2[C@@H]3CCC4=CC(=O)CCC4=C3C=C[C@@]21C", "note": "[Altrenogest]", "z-score of subpopulation abundance": 0.59},
      {"compound": "CN(C)[C@@H]1C(=O)C(C(N)=O)=C(O)[C@@]2(O)C(=O)C3=C(O)c4c(O)cccc4[C@@](C)(O)[C@H]3[C@H](O)[C@@H]12", "note": "[Oxytetracycline (Terramycin)]", "z-score of subpopulation abundance": 0.77},
      {"compound": "C[N+]1(C)[C@@H]2C[C@@H](OC(=O)[C@H](CO)c3ccccc3)C[C@H]1[C@@H]1O[C@@H]12", "note": "[Methscopolamine]", "z-score of subpopulation abundance": -0.05},
      {"compound": "Cc1cc(O)ccc1Cl", "note": "[Chlorocresol]", "z-score of subpopulation abundance": -0.86},
      {"compound": "CCN1CC2(OC(=O)c3ccccc3NC(C)=O)CCC(OC)C34C1C(CC23)C1(O)CC(OC)C2CC4C1(O)C2OC", "note": "(stereo not given) [Lappaconitine]", "z-score of subpopulation abundance": -0.26},
      {"compound": "CN[C@@H]1[C@@H](O)[C@@H](O[C@@H]2[C@@H](O)[C@H](O[C@H]3O[C@H]([C@@H](C)O)[C@@H](O)[C@H](O)[C@H]3N)[C@@H](N)C[C@H]2N)OC[C@]1(C)O", "note": "[Geneticin (G418 Sulfate)]", "z-score of subpopulation abundance": -0.02},
      {"compound": "CC[C@@H](C(N)=O)N1CCCC1=O", "note": "[Levetiracetam]", "z-score of subpopulation abundance": -1.01},
      {"compound": "C=C[C@H]1CN2CC[C@H]1C[C@H]2[C@H](O)c1ccnc2ccccc12", "note": "[Cinchonidine]", "z-score of subpopulation abundance": -0.64},
      {"compound": "CN(C)C(=O)Oc1cccc([N+](C)(C)C)c1", "note": "[Neostigmine Bromide]", "z-score of subpopulation abundance": -0.44},
      {"compound": "CC1(C)SC2C(N)C(=O)N2C1C(=O)O", "note": "(stereo not given) [6-Aminopenicillanic acid]", "z-score of subpopulation abundance": -0.37},
      {"compound": "C=C(C)[C@H]1Cc2c(ccc3c2O[C@@H]2COc4cc(OC)c(OC)cc4[C@@H]2C3=O)O1", "note": "[Rotenone (Barbasco)]", "z-score of subpopulation abundance": 0.53},
      {"compound": "CCC1=C[C@H]2CN3CCc4c([nH]c5ccccc45)[C@](C(=O)OC)(C2)[C@H]13", "note": "[Catharanthine]", "z-score of subpopulation abundance": -1.12},
      {"compound": "Nc1ccncc1", "note": "[4-Aminopyridine]", "z-score of subpopulation abundance": 0.38},
      {"compound": "CCOC(=O)Nc1ccc(NCc2ccc(F)cc2)cc1N", "note": "[Retigabine]", "z-score of subpopulation abundance": 0.75},
      {"compound": "C[N+]12CCC(CC1)C(OC(=O)C(O)(c1ccccc1)c1ccccc1)C2", "note": "(stereo not given) [Clidinium Bromide]", "z-score of subpopulation abundance": -0.33},
      {"compound": "COc1ccc2[nH]cc(CCN)c2c1", "note": "[5-Methoxytryptamine]", "z-score of subpopulation abundance": -0.31},
      {"compound": "NCC(O)c1ccc(O)cc1", "note": "(racemic) [(+,-)-Octopamine HCl]", "z-score of subpopulation abundance": -1.17},
      {"compound": "C[C@@H]1CC[C@H]2[C@@H](C)C(=O)O[C@@H]3O[C@@]4(C)CC[C@@H]1[C@]32OO4", "note": "[Artemisinin]", "z-score of subpopulation abundance": -0.27},
      {"compound": "COc1ccc(C(CN(C)C)C2(O)CCCCC2)cc1", "note": "(stereo not given) [Venlafaxine HCl]", "z-score of subpopulation abundance": 1.07},
      {"compound": "NC(=O)CN1CCCC1=O", "note": "[Piracetam]", "z-score of subpopulation abundance": 0.98},
      {"compound": "O=c1[nH]c2ccccc2n1CCCN1CCC(n2c(=O)[nH]c3cc(Cl)ccc32)CC1", "note": "[Domperidone]", "z-score of subpopulation abundance": 0.19},
      {"compound": "COc1ccc(C(CN(C)C)C2(O)CCCCC2)cc1", "note": "(stereo not given) [Venlafaxine]", "z-score of subpopulation abundance": -1.14},
      {"compound": "CN1C(=O)COc2c(C(=O)NC3CN4CCC3CC4)cc(Cl)cc21", "note": "(stereo not given) [Azasetron HCl]", "z-score of subpopulation abundance": 1.41},
      {"compound": "O=C(O[C@H]1C[N+]2(CCCOc3ccccc3)CCC1CC2)C(O)(c1cccs1)c1cccs1", "note": "[Aclidinium Bromide]", "z-score of subpopulation abundance": -1.16},
      {"compound": "CN(C)[C@@H]1C(=O)C(C(N)=O)=C(O)[C@@]2(O)C(=O)C3=C(O)c4c(O)ccc(Cl)c4[C@@](C)(O)[C@H]3C[C@@H]12", "note": "[Chlortetracycline HCl]", "z-score of subpopulation abundance": 0.38},
      {"compound": "CC(C)=CCOc1c2occc2cc2ccc(=O)oc12", "note": "[Imperatorin]", "z-score of subpopulation abundance": 0.34},
      {"compound": "CC(C)N(CCC(C(N)=O)(c1ccccc1)c1ccccn1)C(C)C", "note": "(stereo not given) [Disopyramide]", "z-score of subpopulation abundance": 2.14},
      {"compound": "COc1ccc2c(c1)[C@]13CCCC[C@@H]1[C@H](C2)N(C)CC3", "note": "[Dextromethorphan hydrobromide hydrate]", "z-score of subpopulation abundance": -0.33},
      {"compound": "CN(C)C(=O)Oc1ccc[n+](C)c1", "note": "[Pyridostigmine Bromide]", "z-score of subpopulation abundance": 0.3},
      {"compound": "COc1ccc(C=O)cc1", "note": "[p-Anisaldehyde]", "z-score of subpopulation abundance": -0.29},
      {"compound": "Cc1cc(C(C#N)c2ccc(Cl)cc2)c(Cl)cc1NC(=O)c1cc(I)cc(I)c1O", "note": "(stereo not given) [Closantel]", "z-score of subpopulation abundance": 0.7},
      {"compound": "C[N+](C)(C)CCCCCCCCCC[N+](C)(C)C", "note": "[Decamethonium Bromide]", "z-score of subpopulation abundance": -0.3},
      {"compound": "CCCN1C[C@H](CSC)C[C@@H]2c3cccc4[nH]cc(c34)C[C@H]21", "note": "[Pergolide Mesylate]", "z-score of subpopulation abundance": -0.35},
      {"compound": "CCN(C)C(=O)Oc1cccc([C@H](C)N(C)C)c1", "note": "[Rivastigmine]", "z-score of subpopulation abundance": -0.54}
    ]}
  ]
}
